Data taken from paper PMC5700166.
Changes are numbered by the printed parent chain.

Tests used:
Assay in all cases: protein-binding microarray (PBM); PBM: ~300 nM protein, 6 mM HEPES pH 7.8, 80 mM KCl, 0.5 mM EDTA, 0.5 mM EGTA, 6% glycerol, 35 ng/ul poly-dIdC, 1% milk, 1 h, room temperature; Ap Aiptasia and Nv Nematostella (sea anemones) / Co Capsaspora / Aq Amphimedon (sponge) / Dm Drosophila / Hu human; RHD is the Rel homology domain; high values mean tight binding
Conditions in all cases: dsDNA, one strand shown
GST-Ap-NF-kB RHD = target: T1, GST-Ap-NF-kB RHD (Exaiptasia pallida (Aiptasia), UniProt A0A913YAJ5 2-422)
T1 sequence: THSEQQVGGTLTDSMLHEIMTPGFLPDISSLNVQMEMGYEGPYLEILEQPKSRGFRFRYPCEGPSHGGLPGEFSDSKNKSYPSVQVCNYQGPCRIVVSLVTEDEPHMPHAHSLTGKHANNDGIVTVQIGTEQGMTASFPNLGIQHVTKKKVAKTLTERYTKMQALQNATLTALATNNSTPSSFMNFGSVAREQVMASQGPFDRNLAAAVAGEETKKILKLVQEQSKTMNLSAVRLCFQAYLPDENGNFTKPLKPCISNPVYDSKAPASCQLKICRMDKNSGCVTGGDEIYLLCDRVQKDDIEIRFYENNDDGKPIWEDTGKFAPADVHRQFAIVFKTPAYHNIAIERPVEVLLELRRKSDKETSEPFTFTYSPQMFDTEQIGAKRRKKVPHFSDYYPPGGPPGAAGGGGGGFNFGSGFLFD

[1] = target: T2, GST-Nv-NF-kB (Cys allele) (Nematostella vectensis, UniProt E5G601 2-411)
T2 sequence: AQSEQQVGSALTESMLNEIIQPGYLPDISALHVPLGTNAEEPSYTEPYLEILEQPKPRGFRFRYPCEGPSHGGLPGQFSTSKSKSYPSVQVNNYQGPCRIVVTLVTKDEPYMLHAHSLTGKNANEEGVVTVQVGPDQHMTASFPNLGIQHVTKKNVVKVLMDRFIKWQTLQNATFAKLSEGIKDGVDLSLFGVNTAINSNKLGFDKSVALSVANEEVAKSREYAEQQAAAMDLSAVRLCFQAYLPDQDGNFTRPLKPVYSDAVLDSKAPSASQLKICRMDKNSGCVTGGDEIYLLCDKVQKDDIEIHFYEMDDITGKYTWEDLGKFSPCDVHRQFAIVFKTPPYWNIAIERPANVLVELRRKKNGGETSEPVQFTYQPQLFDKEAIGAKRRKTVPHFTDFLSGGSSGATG

[2] = target: T3, GST-Nv-NF-kB (Ser allele) (Nematostella vectensis, UniProt A7UNT2 2-411)
T3 sequence: T2 sequence with Q21R, C66S, S207N, E215Q, V217A, E225K, A268E, D399E

GST-Co-NF-kB = target: T4, GST-Co-NF-kB (Capsaspora owczarzaki, UniProt F1ARL5 200-546)
T4 sequence: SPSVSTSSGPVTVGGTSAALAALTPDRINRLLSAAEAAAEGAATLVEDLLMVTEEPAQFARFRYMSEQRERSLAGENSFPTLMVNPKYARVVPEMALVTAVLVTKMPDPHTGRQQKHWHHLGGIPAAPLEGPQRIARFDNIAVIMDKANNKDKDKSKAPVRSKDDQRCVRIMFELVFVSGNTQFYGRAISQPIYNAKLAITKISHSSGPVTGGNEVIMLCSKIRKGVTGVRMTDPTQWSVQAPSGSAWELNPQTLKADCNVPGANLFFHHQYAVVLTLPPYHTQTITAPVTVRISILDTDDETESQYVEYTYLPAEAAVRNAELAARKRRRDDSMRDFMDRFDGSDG

GST-Dm-Relish = target: T5, GST-Dm-Relish (Drosophila melanogaster, UniProt Q94527 99-473)
T5 sequence: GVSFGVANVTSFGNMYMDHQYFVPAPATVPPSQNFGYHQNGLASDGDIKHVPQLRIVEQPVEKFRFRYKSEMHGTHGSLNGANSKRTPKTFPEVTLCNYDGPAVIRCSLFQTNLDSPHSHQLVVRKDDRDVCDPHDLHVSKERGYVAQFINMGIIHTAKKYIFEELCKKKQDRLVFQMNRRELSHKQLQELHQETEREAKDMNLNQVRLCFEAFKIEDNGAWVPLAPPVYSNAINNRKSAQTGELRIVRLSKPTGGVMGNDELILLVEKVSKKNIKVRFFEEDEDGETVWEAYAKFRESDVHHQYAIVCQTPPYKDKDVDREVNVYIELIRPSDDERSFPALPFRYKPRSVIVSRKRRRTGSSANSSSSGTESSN

GST-Aq-NF-kB = target: T6, GST-Aq-NF-kB (Amphimedon queenslandica, UniProt A9Y5G7 2-389)
T6 sequence: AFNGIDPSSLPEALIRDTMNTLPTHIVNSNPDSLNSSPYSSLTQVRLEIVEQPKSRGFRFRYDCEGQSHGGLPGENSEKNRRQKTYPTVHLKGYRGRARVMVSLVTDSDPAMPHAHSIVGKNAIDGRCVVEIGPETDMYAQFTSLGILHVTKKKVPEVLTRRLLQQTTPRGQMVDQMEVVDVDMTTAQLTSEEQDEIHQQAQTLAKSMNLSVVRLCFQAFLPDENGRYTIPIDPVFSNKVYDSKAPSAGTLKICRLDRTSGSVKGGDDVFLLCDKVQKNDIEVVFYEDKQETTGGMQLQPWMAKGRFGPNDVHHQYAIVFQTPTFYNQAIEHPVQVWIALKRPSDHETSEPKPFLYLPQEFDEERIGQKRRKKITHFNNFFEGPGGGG

GST-Hu-p50 = GST-Hu-p50 (Homo sapiens, UniProt P19838 7-356)
GST-Hu-p50, sequence (P19838 7-356): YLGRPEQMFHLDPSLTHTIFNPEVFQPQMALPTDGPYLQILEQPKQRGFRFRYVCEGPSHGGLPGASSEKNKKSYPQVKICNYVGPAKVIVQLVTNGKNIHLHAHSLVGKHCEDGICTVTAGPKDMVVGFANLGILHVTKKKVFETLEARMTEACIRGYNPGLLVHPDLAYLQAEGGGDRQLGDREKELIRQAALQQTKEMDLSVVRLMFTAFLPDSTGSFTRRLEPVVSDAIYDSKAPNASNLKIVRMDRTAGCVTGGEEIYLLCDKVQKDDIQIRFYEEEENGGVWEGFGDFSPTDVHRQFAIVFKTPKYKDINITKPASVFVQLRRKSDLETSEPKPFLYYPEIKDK

Sequence	binding signal (GST-Ap-NF-kB RHD) [z-score]	binding signal [1] [z-score]	binding signal [2] [z-score]	binding signal (GST-Co-NF-kB) [z-score]	binding signal (GST-Dm-Relish) [z-score]	binding signal (GST-Aq-NF-kB) [z-score]	binding signal (GST-Hu-p50) [z-score]
CCGATTAACATCAGGGATTTTACTGATGTTAATCGGGTCTTGATTCGCTTGACGCTGCTG	3.97	3.99	2.96	2.36	7.1	5.29	3.96
CCGATTAACATCAAGAGATCCCCTGATGTTAATCGGGTCTTGATTCGCTTGACGCTGCTG	6.49	5.71	6.22	2.3	6.47	4.97	4.57
CCGATTAACATCAAAACTCCCCATGATGTTAATCGGGTCTTGATTCGCTTGACGCTGCTG	7.13	6.03	6.69	5.85	5.96	5.83	5.36
CCGATTAACATCACCGTTCCCCCTGATGTTAATCGGGTCTTGATTCGCTTGACGCTGCTG	6.48	5.21	6.93	6.76	2.76	4.51	5.25
CCGATTAACATCAAATATTCCCTTGATGTTAATCGGGTCTTGATTCGCTTGACGCTGCTG	5.14	6.37	6.41	3.47	3.18	5.56	4.16
CCGATTAACATCAACTTTTCCCCTGATGTTAATCGGGTCTTGATTCGCTTGACGCTGCTG	6.24	7.19	10	9	2.99	5.09	5.48
CCGATTAACATCAATTTTCCCACTGATGTTAATCGGGTCTTGATTCGCTTGACGCTGCTG	2.82	3.99	4.57	4.54	1.33	3.35	3.37
CCGATTAACATCACCGGGAATTCTGATGTTAATCGGGTCTTGATTCGCTTGACGCTGCTG	4.62	5.1	4.74	5.5	4.57	4.34	4.01
CCGATTAACATCAACGAATTCCCTGATGTTAATCGGGTCTTGATTCGCTTGACGCTGCTG	2.81	4.07	4.93	2.64	2.28	3.08	3.08
CCGATTAACATCAGGGAAGAACCTGATGTTAATCGGGTCTTGATTCGCTTGACGCTGCTG	2.43	3.52	3.35	1.42	8.73	5.54	2.83
CCGATTAACATCAGGGGAGGGAATGATGTTAATCGGGTCTTGATTCGCTTGACGCTGCTG	3.95	5.44	5.03	5.53	2.13	5.17	3.3
CCGATTAACATCAAGGGGAAAACTGATGTTAATCGGGTCTTGATTCGCTTGACGCTGCTG	7.51	8.85	11	8	5.32	6.55	6.9
CCGATTAACATCAAGAAATCCCCTGATGTTAATCGGGTCTTGATTCGCTTGACGCTGCTG	9.62	11.5	12.5	4.27	9.61	7.7	7.69
CCGATTAACATCAATTCCCACCCTGATGTTAATCGGGTCTTGATTCGCTTGACGCTGCTG	2.43	2.6	2.72	3.21	2.33	2.03	2.02
CCGATTAACATCAGGGAATCCCCTGATGTTAATCGGGTCTTGATTCGCTTGACGCTGCTG	14.7	13.7	14.6	6.28	11	12.1	8.34
CCGATTAACATCAAAATTACCCCTGATGTTAATCGGGTCTTGATTCGCTTGACGCTGCTG	4.94	6.27	7.21	7.33	5.24	6.34	5.3
CCGATTAACATCACGGTTTTCCCTGATGTTAATCGGGTCTTGATTCGCTTGACGCTGCTG	3.99	5.02	6.45	4.63	4.43	5.43	3.91
CCGATTAACATCACCTTTTTCCCTGATGTTAATCGGGTCTTGATTCGCTTGACGCTGCTG	3.29	4.53	6.24	5.31	1.92	3.4	4.16
CCGATTAACATCAGGGAAAGTACTGATGTTAATCGGGTCTTGATTCGCTTGACGCTGCTG	3.95	6.4	6.18	2.93	8.65	7.76	5.43
CCGATTAACATCAAGGGGAATTCTGATGTTAATCGGGTCTTGATTCGCTTGACGCTGCTG	10.3	11.3	12.1	6.89	8.49	8.42	7.65
CCGATTAACATCAGGGGGAAGACTGATGTTAATCGGGTCTTGATTCGCTTGACGCTGCTG	5.87	6.01	6.96	8.23	4.92	5.25	6.29
CCGATTAACATCAAATGTTCCCCTGATGTTAATCGGGTCTTGATTCGCTTGACGCTGCTG	5.58	6.77	7.62	9.87	5.59	6.21	4.41
